# Compound activity from PubChem BioAssay.
# Wnt bcat act – activators of Wnt/beta-catenin signaling. actives 1.2% (n = 300,000). Wnt/beta-catenin reporter cell assay, activator, plate reader. AID 743398. activation, % at 9.35 µM; in the data active = activation above about 30%, passing the limit was not always enough; inconclusive = no clear call, values can overlap the other calls;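 note: 0% = neutral control wells and 100% = positive control wells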
# PfHsp90 set2 – growth inhibition of yeast expressing Plasmodium Hsp90. AID 504621. actives 0.32% (n = 310,000). inhibition, % at 9.4 µM. S. cerevisiae expressing PfHsp90, BacTiter-Glo ATP, 48 h; yeast lacking PDR1 and PDR3 efflux regulators;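 active = every replicate shows inhibition above about 80%, whatever the replicate mean, limit read from the data; inconclusive = mean inhibition reaches the set limit but some replicate falls short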;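 note: 0% = DMSO neutral controls and 100% = 20 µM radicicol positive controls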
# MITF act – increases MITF-driven TRPM1 promoter luciferase signal; SK-MEL-5 TRPM1-promoter luciferase, 24 h; % of positive control, neutral wells = 0; activation, % at 12.5 µM; actives 0.75% (n = 300,000); AID 588334;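 active = mean activation of at least 80% with every replicate also reaching 80%; inconclusive = mean reaches 80% but some replicate falls short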;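 note: 0% = neutral control wells and 100% = parthenolide positive control wells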
# NSD2 HMT inh – inhibitors of human histone methyltransferase NSD2 | actives 0.54% (n = 310,000) | O96028 | inhibition, % at 12.5 µM | NSD2 peptide methylation, AlphaScreen, 120 min; in the data active = inhibition above about 50%
# Glyco luc inh – blocks N-linked glycosylation in D54 reporter cells; actives 0.23% (n = 360,000); D54 ERlucT glycosylation luciferase reporter, 24 h; percent of 100 nM tunicamycin response; reporter increase, % at 12.5 µM;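 active = mean luciferase reporter signal, scaled so untreated is 0 and the glycosylation-blocking control 100, at or above a set limit in every replicate; inconclusive = mean reaches the limit but not every replicate does; inactive = mean below the limit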;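 note: luciferase carries N-glycosylation sites so blocking glycosylation raises the light; 0% = median of neutral control wells and 100% = median of 100 nM tunicamycin wells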
# TRPM1 prom inh – inhibitors of MITF-driven TRPM1 promoter in melanoma cells | inhibition, % at 12.5 µM | SK-MEL-5 TRPM1 promoter luciferase, 24 h | actives 0.83% (n = 330,000);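 active = mean inhibition across replicates of 60% or more, whatever share of single replicates reaches that level; inconclusive = some that reach 60%, reason not given; inactive = mean inhibition across replicates below 60%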
# * hit, by the source's call; ? = inconclusive; . = no result shown. Most compounds without a hit are left out; they make up all but 2.9% or so of the library.
SMILES,Wnt bcat act,PfHsp90 set2,MITF act,NSD2 HMT inh,Glyco luc inh,TRPM1 prom inh
O=S(=O)(/C(=C/c1ccc(C(F)(F)F)cc1)c1nc2ccccc2[nH]1)c1ccccc1,-30.1,-17.0,-89.9,1.4,-10.1,90.5*
COc1ccc(C(CNC(=O)Nc2cccc(C)c2)N2CCN(C)CC2)cc1 (stereo unspecified),-0.3,15.7,1.3,0.2,-0.7,1.9
O=C1NC(=Nc2ccccc2Cl)S/C1=C\c1cccc([N+](=O)[O-])c1O,-1.0,-177.0,.,59.8*,1.2,4.3
O=C(OCc1ccc(CSc2nnc(-c3cccc4ccccc34)o2)cc1)c1ccc(F)cc1,.,.,.,-2.7,.,.
CCN1c2ccccc2N(C)C1(C)c1ccccc1 (stereo unspecified),.,-3.7,-61.0,62.7*,-0.4,59.5
Cc1onc(-c2ccccc2)c1C(=O)NC1CCC(C)CC1 (stereo unspecified),444.0*,10.3,6.1,-3.8,-1.9,-1.8
CC(Cl)C(=O)N1c2ccccc2CCc2ccccc21 (stereo unspecified),1.5,7.8,.,-1.5,0.0,-6.1
COc1ccc(C2=Nn3c(nnc3C3CCCCC3)SC2)cc1,.,.,.,6.0,.,.
COc1ccc2[nH]c(=O)c(CNc3ccccc3OC)cc2c1,-0.9,5.6,-4.6,2.6,-0.3,3.3
CC(=O)c1ccccc1N(C(=O)c1ccco1)C(C(=O)NC1CCCC1)c1ccc(N2CCOCC2)cc1 (stereo unspecified),-2.1,.,6.9,-1.8,-0.5,-8.3
CCC(=O)N(Cc1ccco1)Cc1cc2cccc(C)c2n2nnnc12,46.2*,-15.1,-1.5,1.6,1.6,2.1
CC(C)(C)c1ccc(OCc2ccc(C(=O)NN)o2)cc1,-1.1,20.3,58.2,-3.2,2.6,-61.4
Cc1ccc(-c2nnc(SCC(=O)Nc3ccc(F)cc3F)n2Cc2ccco2)cc1,.,.,.,0.2,.,.
CCc1ccc(C(=O)CCC(=O)Nc2cccc(S(=O)(=O)N3CCCCC3)c2)cc1,-1.0,.,-11.2,-4.6,-2.5,8.4
C=CCN=C1NC(c2cccc(F)c2)C(C(=O)OC)=C(C)N1Cc1ccccc1C(F)(F)F (stereo unspecified),-3.2,.,.,.,.,.
CC(C)(C)C(=O)Cn1ncc(N2CCCC2)c(Br)c1=O,-3.0,-0.4,?,3.3,-2.8,-40.6
CCOC(=O)C1(C)CCCN1C(=O)c1c(F)cccc1F (stereo unspecified),-3.2,.,.,5.7,2.4,.
COc1cccc(-c2ccc(SCc3ccccn3)nn2)c1,?,-9.8,113.6*,-0.2,-2.2,-107.5
O=C(NCc1nnc(SCC(=O)N2CCc3ccccc32)o1)c1ccco1,-4.8,5.3,7.3,-2.5,4.6,-2.1
COc1ccc(N=c2cc(-c3ccc(OC)cc3)oc3ccccc23)cc1,118.8*,-24.9,20.3,4.2,-3.9,-17.3
CCCC(=O)N1CCN(c2ccc(NC(=O)c3ccco3)cc2)CC1,3.3,-3.2,4.5,1.2,-1.5,-8.1
CCOC(=O)c1ccc(NC(=O)c2ccc(NS(C)(=O)=O)cc2)cc1,-1.7,-1.8,18.8,0.1,4.5,-18.5
COc1ccc(-c2[nH]ncc2CNC(C)CCn2cccn2)cc1F (stereo unspecified),-2.5,9.7,20.5,-0.4,0.7,-24.4
N/C(=N\OC(=O)c1ccc2c(c1)OCO2)c1ccc(Cl)cc1,-2.2,15.6,106.1*,-1.8,-6.6,-94.9
CCOC(=O)c1c(C)oc2c1C(=O)c1ccccc1C2=O,0.9,-32.1,-95.1,5.7,-19.5,96.7*
SMILES,Wnt bcat act,PfHsp90 set2,MITF act,NSD2 HMT inh,Glyco luc inh,TRPM1 prom inh
O=C(O)CC(=O)Nc1ccccc1,.,0.6,-6.7,-1.4,-1.3,8.1
Cc1cc(/C=C2\SC(=S)NC2=O)c(C)n1-c1ccc(O)cc1,0.2,96.7*,68.7,11.2,-6.7,-59.7
COc1cc(NC(=O)[C@H]2CCCN2S(=O)(=O)c2cccc3cccnc23)cc(OC)c1OC,-4.8,-9.7,-12.5,.,5.4,13.5
CC(C)=CCSc1nnc([C@@H](NC(=O)OC(C)(C)C)C(C)C)o1,0.8,.,6.5,-2.1,-2.3,-4.8
CCOC(=O)Cc1csc(NC(=O)c2cccs2)n1,.,.,65.6,1.9,-0.2,-63.8
Cc1ccc2nc(-c3ccccc3)cn2c1,.,63.2,-87.0,.,-19.7,87.7*
O=[N+]([O-])c1ccc(N/N=C\c2cccnc2)nc1,9.1,20.7,99.0*,-1.1,9.3,-95.6
Cn1c(=O)[nH]c(=O)c2c1nc(NN)n2CCOc1ccccc1,-1.4,-10.1,-0.6,1.3,61.4*,-0.8
CC(C)(C)c1cc(NCCCn2ccnc2)n2ncc(-c3ccc(Cl)cc3)c2n1,.,.,64.7,-4.0,-9.5,-68.4
O=C(N/N=C/c1ccc([N+](=O)[O-])o1)c1ccc(O)cc1,5.3,1.4,-86.1,.,14.7,87.2*
Cn1cccc1C(=O)NCCc1ccc(Cl)cc1,26.3,-10.1,114.4*,.,-1.2,-113.5
COc1cc(/C=C/c2nc3ccccc3c(=O)[nH]2)ccc1OC(F)F,34.7*,2.6,?,36.7,-1.8,-82.6
OCCCn1c(C2CCCN2c2nc(-c3ccc(F)cc3)cs2)nc2cc(Cl)c(Cl)cc21 (stereo unspecified),-14.6,106.8*,-4.5,.,-6.8,8.1
Nc1ncnc(NCc2ccc(F)cc2)c1[N+](=O)[O-],-3.9,2.2,-5.0,-1.8,-10.8,0.7
CC(C)(C)c1ccc(-c2noc(CCC(=O)NCC3CCCO3)n2)cc1 (stereo unspecified),.,.,-84.0,-1.4,-8.1,83.8*
Cc1n[nH]c(C)c1S(=O)(=O)NCCc1c[nH]c2ccccc12,.,.,.,11.3,.,.
COc1ccc2nc(NC(C)=O)sc2c1,?,11.1,39.1,.,-3.5,-34.9
Cc1ccc(Nc2ccccc2)cc1,-4.8,1.4,7.7,1.6,-0.7,-8.0
CCCCNC(=O)N1CCc2[nH]c3ccccc3c2C1,-1.1,5.6,.,-0.1,-1.7,.
CCOC(=O)c1cnn(-c2ccccc2)c1-n1cccc1,6.4,21.3,0.5,-1.2,-1.7,-0.5
CCn1c2ccccc2c2cc(NC(=O)CNCc3ccccc3OC)ccc21,-4.9,29.1,-17.1,-7.3,29.3*,17.8
Cc1cc(OCc2cc(C(=O)N(C)Cc3ccccn3)no2)cc(C)c1Cl,?,-0.2,97.5*,-3.6,-2.1,-95.6
CCn1c(NCc2cc(Cl)ccc2O)nc2ccccc21,-0.4,16.4,3.5,-1.6,-0.9,0.2
Cc1ccc2oc(-c3cccc(NC(=O)c4ccccn4)c3)nc2c1,37.3*,3.7,.,-4.6,-1.5,-19.5
Clc1ncccc1-c1nnn(-c2ccccc2)n1,34.2*,14.2,99.0*,.,-13.1,.
c1ccc(OCc2nc3ccccc3[nH]2)cc1,62.0*,2.8,.,-0.2,-1.5,-65.5
COc1cccc(/C=N/NC(=O)c2ccc(-c3ccccc3)cc2)c1O,.,.,-68.9,-0.2,-2.1,69.0*
O=C(Nc1ccc(Cl)cc1)Nc1cccc(C(=O)O)c1,-0.7,-0.7,-80.1,-1.0,-6.2,80.5*
